Results on four molecules are retold here after PubChem BioAssay (EPA / NIEHS).

Holding throughout (settings): mRNA level, 48 h; actives raise or lower the signal
Read-out in experiment [1]: Insulin-like growth factor-binding protein 1 (IGFBP1), IGFBP1 (gene 3484)
As to the kind of experiment: LTEA_HepaRG_IGFBP1: Life Technologies and Expression Analysis (LTEA) Assay for Insulin-like growth factor-binding protein 1 (IGFBP1) using HepaRG (AID 2283508). A digest of the protocol: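 Read-out is qRT-PCR transcript level normalized to three housekeeping genes, fitted in both directions against 0.5% DMSO. Differentiated HepaRG cells received eight half-log concentrations (top 100 uM) in duplicate for 48 h in serum-free induction medium.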

Read-out in experiment [2]: Interleukin 6 (IL6), IL6 (gene 3569)
As to the kind of experiment: LTEA_HepaRG_IL6: Life Technologies and Expression Analysis (LTEA) Assay for Interleukin 6 (IL6) using HepaRG (AID 2283509). A digest of the protocol:
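Changes in IL6 mRNA, up or down relative to 0.5% DMSO controls, were derived from concentration-response curves in human HepaRG cells treated for 48 h at up to 100 uM, with ACTB, GAPDH and POLR2A as normalizers.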

Read-out in experiment [3]: Interleukin 6 Receptor (IL6R), IL6R (gene 3570)
As to the kind of experiment: LTEA_HepaRG_IL6R: Life Technologies and Expression Analysis (LTEA) Assay for Interleukin 6 Receptor (IL6R) using HepaRG (AID 2283510). The procedure, abridged:
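In this HepaRG screen, test chemicals act on cells for 48 h at up to 100 uM (eight half-log points, duplicate wells). IL6R expression is quantified by qRT-PCR after normalization to ACTB, GAPDH and POLR2A, with DMSO as baseline.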

Read-out in experiment [4]: Potassium channel subfamily K member 1 (KCNK1), KCNK1 (gene 3775)
The experiment is described as follows: LTEA_HepaRG_KCNK1: Life Technologies and Expression Analysis (LTEA) Assay for Potassium channel subfamily K member 1 (KCNK1) using HepaRG (AID 2283511). The procedure, abridged: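 Human HepaRG cultures receive test chemicals for 48 h in 0.5% DMSO, top concentration 100 uM with half-log dilutions. Induction or suppression of KCNK1 mRNA relative to DMSO is derived by bidirectional fitting of qRT-PCR data.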

Read-out in experiment [5]: Keratin 19 (KRT19), KRT19 (gene 3880)
As to the kind of experiment: LTEA_HepaRG_KRT19: Life Technologies and Expression Analysis (LTEA) Assay for Keratin 19 (KRT19) using HepaRG (AID 2283512). The procedure, abridged:
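KRT19 transcript measured by TaqMan qRT-PCR, referenced to three housekeeping genes, after HepaRG cells received test chemicals for 48 h. Eight half-log concentrations, top 100 uM, 0.5% DMSO vehicle; increases and decreases both fitted.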

Read-out in experiment [6]: JUN Transcription Factor, JUN (gene 3725)
The experiment is described as follows: LTEA_HepaRG_JUN: Life Technologies and Expression Analysis (LTEA) Assay for JUN Transcription Factor using HepaRG (AID 2283513). The procedure, abridged: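 Gene-expression endpoint: JUN mRNA (qRT-PCR, normalized to three reference genes) in HepaRG cultures treated 48 h with chemicals, duplicate wells, 100 uM maximum with half-log dilutions; bidirectional fitting relative to 0.5% DMSO.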

Read-out in experiment [7]: Lipase C (LIPC), LIPC (gene 3990)
As to the kind of experiment: LTEA_HepaRG_LIPC: Life Technologies and Expression Analysis (LTEA) Assay for Lipase C (LIPC) using HepaRG (AID 2283514). A digest of the protocol:
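In this multiplexed gene-expression screen, human HepaRG cultures received test chemicals for 48 h across eight concentrations with 100 uM highest, in duplicate. Values reflect LIPC mRNA induction or suppression versus DMSO vehicle, from normalized qRT-PCR.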

Read-out in experiment [8]: Lipoprotein lipase (LPL), LPL (gene 4023)
As to the kind of experiment: LTEA_HepaRG_LPL: Life Technologies and Expression Analysis (LTEA) Assay for Lipoprotein lipase (LPL) using HepaRG (AID 2283515). A digest of the protocol:
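Concentration-response testing used half-log steps from 100 uM in 0.5% DMSO on human HepaRG cells, 48 h, duplicate wells. Phenobarbital 1 mM served as induction control; LPL mRNA was normalized to ACTB, GAPDH, POLR2A.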

Read-out in experiment [9]: MicroRNA 122 (MIR122), gene 406906
As to the kind of experiment: LTEA_HepaRG_MIR122: Life Technologies and Expression Analysis (LTEA) Assay for MicroRNA 122 (MIR122) using HepaRG (AID 2283516). Further: the transcript read is the microRNA miR-122. The procedure, abridged: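 Changes in transcript abundance, up or down relative to 0.5% DMSO vehicle, were scored after 48 h chemical treatment of HepaRG cells (maximum 100 uM). Quantification used TaqMan qRT-PCR normalized to housekeeping genes.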

Read-out in experiment [10]: matrix metalloproteinase-10 (MMP10), MMP10 (gene 4319)
As to the kind of experiment: LTEA_HepaRG_MMP10: Life Technologies and Expression Analysis (LTEA) Assay for matrix metalloproteinase-10 (MMP10) using HepaRG (AID 2283517). A digest of the protocol: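 In differentiated HepaRG cultures kept in 0.5% DMSO, test chemicals act for 48 h over an eight-point range with a top dose of 100 uM. Expression is then quantified by TaqMan RT-PCR against ACTB, GAPDH and POLR2A.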

Read-out in the next experiment: MYC, MYC (gene 4609)
The experiment is described as follows: LTEA_HepaRG_MYC: Life Technologies and Expression Analysis (LTEA) Assay for MYC using HepaRG (AID 2283518). A digest of the protocol:
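MYC transcript changes, up or down relative to 0.5% DMSO, from TaqMan qRT-PCR normalized to three housekeeping genes. Human HepaRG cultures received chemicals for 48 h at eight half-log concentrations up to 100 uM, in duplicate.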

Read-out in experiment [11]: matrix metalloproteinase-3 (MMP3), MMP3 (gene 4314)
As to the kind of experiment: LTEA_HepaRG_MMP3: Life Technologies and Expression Analysis (LTEA) Assay for matrix metalloproteinase-3 (MMP3) using HepaRG (AID 2283519). A digest of the protocol:
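Human liver HepaRG cultures received chemicals (top concentration 100 uM, 0.5% DMSO) for 48 h in duplicate. MMP3 mRNA induction or loss was then assessed via TaqMan qRT-PCR with housekeeping-gene normalisation.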

Read-out in experiment [12]: Paternally Expressed 10 (PEG10), PEG10 (gene 23089)
As to the kind of experiment: LTEA_HepaRG_PEG10: Life Technologies and Expression Analysis (LTEA) Assay for Paternally Expressed 10 (PEG10) using HepaRG (AID 2283520).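 On AC50: PEG10 transcript by qRT-PCR normalised to ACTB GAPDH and POLR2A.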 The procedure, abridged:
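After 48 h exposure of differentiated HepaRG cells (0.5% DMSO vehicle, eight concentrations up to 100 uM, duplicates), PEG10 mRNA was measured by TaqMan qRT-PCR. Values were normalised to endogenous control genes and analysed bidirectionally against vehicle.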

Read-out in experiment [13]: Protein phosphatase 2A (PPP2R4), PTPA (gene 5524)
The experiment is described as follows: LTEA_HepaRG_PPP2R4: Life Technologies and Expression Analysis (LTEA) Assay for Protein phosphatase 2A (PPP2R4) using HepaRG (AID 2283522). The procedure, abridged:
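Using HepaRG cultures maintained in 0.5% DMSO, chemicals are tested 48 h at up to 100 uM in duplicate. Induction or suppression of PPP2R4 mRNA, measured by qRT-PCR, is fitted bidirectionally against the vehicle baseline.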

Read-out in experiment [14]: Phosphatase and tensin (PTEN), PTEN (gene 5728)
The experiment is described as follows: LTEA_HepaRG_PTEN: Life Technologies and Expression Analysis (LTEA) Assay for Phosphatase and tensin (PTEN) using HepaRG (AID 2283523). The procedure, abridged: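 Expression of PTEN is quantified in the human liver line HepaRG following two days of dosing (top concentration 100 uM, half-log dilutions, 0.5% DMSO). Values derive from bidirectional curve fitting relative to DMSO controls.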

Read-out in experiment [15]: solute carrier (SLC22A1), SLC22A1 (gene 6580)
The experiment is described as follows: LTEA_HepaRG_SLC22A1: Life Technologies and Expression Analysis (LTEA) Assay for solute carrier (SLC22A1) using HepaRG (AID 2283524).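 On AC50: TaqMan qRT-PCR normalized to ACTB GAPDH and POLR2A housekeeping genes.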 A digest of the protocol: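 Transcript induction or suppression of SLC22A1 in human HepaRG cultures is scored after 48 h chemical treatment, with DMSO (0.5%) as baseline for bidirectional fitting. Concentrations span eight half-log points topping at 100 uM.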

Read-out in experiment [16]: Pyruvate Dehydrogenase Kinase 4 (PDK4), PDK4 (gene 5166)
As to the kind of experiment: LTEA_HepaRG_PDK4: Life Technologies and Expression Analysis (LTEA) Assay for Pyruvate Dehydrogenase Kinase 4 (PDK4) using HepaRG (AID 2283525). The procedure, abridged: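 Eight-point, half-log concentration series (max 100 uM, 0.5% DMSO) applied to differentiated HepaRG cells for 48 h in duplicate. Endpoint: PDK4 mRNA induction or repression by qRT-PCR against DMSO baseline.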

Read-out in experiment [17]: NAD(P)H dehydrogenase [quinone] 1 (NQO1), NQO1 (gene 1728)
The experiment is described as follows: LTEA_HepaRG_NQO1: Life Technologies and Expression Analysis (LTEA) Assay for NAD(P)H dehydrogenase [quinone] 1 (NQO1) using HepaRG (AID 2283526). The procedure, abridged: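 In this assay, gene expression is read by qRT-PCR after 48 h exposure of HepaRG cells to eight concentrations (max 100 uM, half-log) in 0.5% DMSO. Each chemical runs in duplicate, and activity is scored relative to vehicle.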

Read-out in experiment [18]: Nuclear factor erythroid 2-related factor 2 (Homo sapiens) (UniProt Q16236)
The experiment is described as follows: LTEA_HepaRG_NFE2L2: Life Technologies and Expression Analysis (LTEA) Assay for Nuclear factor erythroid 2-related factor 2 (NFE2L2) Transcription Factor using HepaRG (AID 2283527).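 Further: TaqMan qRT-PCR transcript level normalised to ACTB GAPDH and POLR2A housekeeping genes.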 The procedure, abridged: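 Human liver HepaRG line treated in duplicate for 48 h with an eight-point series topping at 100 uM. Gene expression of NFE2L2 by qRT-PCR, bidirectionally fitted against the vehicle control.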

Read-out in experiment [19]: Nuclear factor NF-kappa-B p105 subunit (Homo sapiens) (UniProt P19838)
The experiment is described as follows: LTEA_HepaRG_NFKB1: Life Technologies and Expression Analysis (LTEA) Assay for Nuclear Factor Kappa B Subunit 1 (NFKB1) using HepaRG (AID 2283521).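 Further: TaqMan qRT-PCR transcript normalised to ACTB GAPDH and POLR2A housekeeping genes.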 The procedure, abridged: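 Differentiated human HepaRG cells in serum-free induction medium with 0.5% DMSO were exposed for 48 h to eight half-log concentrations, top 100 uM, in duplicate. NFKB1 mRNA measured by Fluidigm TaqMan qRT-PCR, normalised to ACTB, GAPDH and POLR2A; bidirectional fit versus DMSO.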

Molecules are shown by their SMILES. Active and inactive are the calls of the source. How the source made its calls: active means hit-call score of the fitted dose curve at least 0.9, where 1 is the maximum; inactive means score below 0.9.

Chain of Nuclear factor erythroid 2-related factor 2 (Homo sapiens) (Q16236 whole entry, looked up): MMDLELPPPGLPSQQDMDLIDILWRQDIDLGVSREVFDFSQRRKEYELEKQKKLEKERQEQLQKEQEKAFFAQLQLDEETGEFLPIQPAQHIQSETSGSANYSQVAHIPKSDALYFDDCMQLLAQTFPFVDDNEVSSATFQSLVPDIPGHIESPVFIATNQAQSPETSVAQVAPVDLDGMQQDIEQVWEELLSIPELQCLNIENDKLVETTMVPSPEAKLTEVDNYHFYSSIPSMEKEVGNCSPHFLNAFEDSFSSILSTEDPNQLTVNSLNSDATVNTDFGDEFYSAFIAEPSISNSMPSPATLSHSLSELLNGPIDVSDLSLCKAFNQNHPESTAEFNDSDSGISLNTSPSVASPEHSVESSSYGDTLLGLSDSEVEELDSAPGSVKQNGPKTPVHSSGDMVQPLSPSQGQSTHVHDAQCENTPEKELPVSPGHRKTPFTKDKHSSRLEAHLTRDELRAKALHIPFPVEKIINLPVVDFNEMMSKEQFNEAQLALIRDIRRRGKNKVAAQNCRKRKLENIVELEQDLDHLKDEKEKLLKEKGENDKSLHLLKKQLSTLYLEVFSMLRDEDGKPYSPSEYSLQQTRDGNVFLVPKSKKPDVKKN
Chain of Nuclear factor NF-kappa-B p105 subunit (Homo sapiens) (P19838 whole entry, looked up): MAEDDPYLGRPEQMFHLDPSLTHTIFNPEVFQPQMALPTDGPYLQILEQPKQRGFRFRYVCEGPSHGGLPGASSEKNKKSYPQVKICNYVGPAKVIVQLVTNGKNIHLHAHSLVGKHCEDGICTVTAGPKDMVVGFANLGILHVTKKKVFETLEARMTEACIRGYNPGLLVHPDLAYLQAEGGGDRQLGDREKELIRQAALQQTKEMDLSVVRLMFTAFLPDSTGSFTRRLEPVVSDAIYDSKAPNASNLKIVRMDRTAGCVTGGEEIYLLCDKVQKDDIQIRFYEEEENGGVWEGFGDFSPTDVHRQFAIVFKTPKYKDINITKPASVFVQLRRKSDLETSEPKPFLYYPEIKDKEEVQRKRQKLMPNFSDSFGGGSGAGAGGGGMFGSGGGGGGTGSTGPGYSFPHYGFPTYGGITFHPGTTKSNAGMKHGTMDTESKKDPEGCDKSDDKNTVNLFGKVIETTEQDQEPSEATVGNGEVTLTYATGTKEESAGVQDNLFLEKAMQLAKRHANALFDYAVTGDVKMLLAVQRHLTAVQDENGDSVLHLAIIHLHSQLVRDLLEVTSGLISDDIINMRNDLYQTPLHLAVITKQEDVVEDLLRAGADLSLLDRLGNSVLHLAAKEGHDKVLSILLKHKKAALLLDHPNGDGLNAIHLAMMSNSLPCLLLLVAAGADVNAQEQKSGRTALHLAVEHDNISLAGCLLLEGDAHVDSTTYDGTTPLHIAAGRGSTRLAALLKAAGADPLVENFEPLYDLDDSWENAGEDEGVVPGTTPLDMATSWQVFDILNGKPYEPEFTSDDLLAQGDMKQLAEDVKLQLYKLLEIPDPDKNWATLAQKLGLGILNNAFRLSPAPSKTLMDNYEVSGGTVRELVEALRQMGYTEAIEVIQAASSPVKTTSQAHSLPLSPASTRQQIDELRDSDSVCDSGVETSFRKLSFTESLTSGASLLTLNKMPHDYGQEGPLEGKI

Take `CCCSP(=O)(OCC)SCCC`: the molecule was called inactive in [1], in experiment [2], in experiment [3], in experiment [4], in experiment [5] and in [6]. Also, the outcome in experiment [7] was “inactive”; in [8] it was “inactive”; in [9] it was “inactive”; in experiment [10], “inactive”; with MYC, MYC (gene 4609) it was “inactive”; in experiment [11], “inactive”. Also, the molecule was classed as inactive in experiment [12], in experiment [13], in experiment [14], in experiment [16], in experiment [17] and in experiment [18]. In experiment [15], the half-maximal activity concentration (AC50) was 10.2 µM (active).

`COP(=O)(OC)SCn1c(=O)oc2cc(Cl)cnc21`: the molecule was called inactive in experiment [1], in experiment [2], in [3], in experiment [4], in [5] and in experiment [6]. The outcome is “inactive” in [9]; “inactive” in [10]; “inactive” with MYC, MYC (gene 4609); “inactive” in experiment [11]; “inactive” in experiment [13]; “inactive” in [14]. The molecule was classed as inactive in [16], in experiment [17] and in experiment [18]. In addition, the concentration at half-maximal activity (AC50) in experiment [7] was 79.1 µM (active); in experiment [12] it was 62.4 µM (active); in [15] it was 50 µM (active).

For `CC(C1CC1)C(O)(Cn1cncn1)c1ccc(Cl)cc1` (centres undefined), the molecule was called inactive in experiment [1], in experiment [2], in experiment [3], in experiment [4], in experiment [5] and in experiment [6]. Moreover, the outcome is “inactive” in experiment [7]; “inactive” in experiment [8]; “inactive” in experiment [9]; “inactive” in experiment [10]; “inactive” with MYC, MYC (gene 4609); “inactive” in experiment [12]. The call in [19], in [13], in experiment [14], in experiment [16], in experiment [17] and in [18] was inactive. In addition, in experiment [15], the half-maximal activity concentration (AC50) is 66.9 µM (active).

For `CCOP(=S)(OCC)SCCSCC`, the molecule was called inactive in [1], in experiment [2], in [3], in [4], in experiment [5] and in [6]. For the same molecule, the outcome in [7] is “inactive”; in experiment [9], “inactive”; in [10], “inactive”; in the experiment with MYC, MYC (gene 4609), “inactive”; in [11] it was “inactive”; in [12], “inactive”. The call in experiment [13], in experiment [14], in [15], in [16], in [17] and in experiment [18] was inactive.

The term AC50 denotes the midpoint of the concentration-response curve, whichever way the signal moves.
